Common to all, as to assay: NCI-60 one-dose screen, 48 h (100 = growth as untreated, 0 = no growth, -100 = all killed)
What all share (settings): 10 µM unless noted

The subject of assay [1] is T-47D breast.
The subject of assay [2] is BT-549 breast.
In assay [3] the test system is MDA-MB-435 melanoma.
The test system of assay [4] is SW-620 colon.
Assay [5] deals with MCF7 breast.
Assay [6] deals with HCT-116 colon.
Assay [7] has as its system HCC-2998 colon.
The subject of assay [8] is KM12 colon.

About 83,000 compounds went through this panel and 20% of them were active in at least one assay; those are over-represented in the sample as a whole.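 Results are percent growth after 48 hours of single-concentration exposure. 100 means growth as in untreated cells, lower positive values show inhibition; negative values down to -100 show cell death.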 A number with no mark means an inactive call. Active and inactive are the calls of the source. Rule for the calls: active = growth percent below 10; inactive = the rest.

In PubChem BioAssay (NCI) one finds growth data, which are given here for 30 compounds.

Turning to `NC(N)=NN=C(c1ccccc1)c1ccccc1`, the growth in assay [1] is 12.2%; in assay [2], 44.1%; in assay [3], -23.8% (active); in assay [4], 28.1%; in assay [5], 16.3%; in assay [6], 29%.
Regarding `CCSC1=NC2C(N(CC)C(=O)N2CC)N1/N=C/C=C/c1ccccc1[N+](=O)[O-]` (configuration not stated), the growth is 63.3% in assay [1]; 10.1% in assay [2]; -37.4% (active) in assay [3]; 16.7% in assay [4]; 12.3% in assay [5]; 4.16% (active) in assay [6]. Also, in assay [7], the growth was 11%.
Consider `COc1ccc(C2CC(c3cccc(OC)c3)=NN2C(=O)c2cc(OC)c(OC)c(OC)c2)cc1` (configuration not stated), for which the growth in assay [1] is 29%; in assay [2], 39.5%; in assay [3], -58.8% (active); in assay [4], 22.5%; in assay [5], 16.2%; in assay [6], 15.3%. In addition, the growth in assay [7] was -10.3% (active); in assay [8] it was 15.4%.
With `Cc1ccc(N(C(=O)CCc2c[nH]c3ccccc23)[C@H](C(=O)Nc2ccc(Cl)cc2)c2cccc([N+](=O)[O-])c2)cc1`, the growth in assay [1] is 72.5%; in assay [2], 69.7%; in assay [3], 81.3%; in assay [4], 69.1%; in assay [5], 90.1%; in assay [6], 79.8%. In addition, the growth in assay [7] is 87.8%; in assay [8], 60.6%.
For `O=C(O)c1ccc2c(c1Cl)C(=O)c1ccccc1C2=O`, the growth in assay [1] is 101%; in assay [2], 116%; in assay [3], 78.3%; in assay [4] it was 107%; in assay [5], 94%; in assay [6] it was 93.2%. The growth in assay [7] is 104%; in assay [8] it was 107%.
`Clc1cccc(Cl)c1/C=C/c1cc(/C=C/c2c(Cl)cccc2Cl)[nH]n1`: the growth in assay [1] was 57%; in assay [2], 30.7%; in assay [3] it was -50% (active); in assay [4], 18.2%; in assay [5], 20.9%; in assay [6] it was 15.5%. For the same compound, the growth is 35.1% in assay [7] and 24.9% in assay [8].
`Cc1ccc(-n2c(-c3ccccc3)c(-c3ccccc3)c3c(SCC(=O)n4[nH]c(N)cc4=O)ncnc32)cc1`: the growth in assay [1] was 76.6%; in assay [2], 99%; in assay [3], 106%; in assay [4], 90.3%; in assay [5] it was 86.7%; in assay [6], 78.2%. The results for the growth in assay [7] and in assay [8] were 113% and 98.1%, respectively.
Take `CCCCCCN(CCCCCC)c1ccc(/C=C2/SC(=O)N(c3nc(N4CCCC4)nc(N4CCCC4)n3)C2=O)c(C)c1`: the growth is 63.6% in assay [1]; 88.1% in assay [2]; 75.5% in assay [3]; 73.2% in assay [4]; 54.8% in assay [5]; 45.5% in assay [6]. Moreover, the growth was 41.7% in assay [7] and 52.9% in assay [8].
For `COc1cccc(Nc2nccc(Nc3ccc4[nH]ncc4c3)n2)c1`, the growth was -51.9% (active) in assay [1]; -15.9% (active) in assay [2]; -78.4% (active) in assay [3]; -69.3% (active) in assay [4]; -50.6% (active) in assay [5]; -87% (active) in assay [6]. Also, the growth in assay [7] was -7.35% (active); in assay [8], -44.3% (active).
As for `Cc1ccc(CCC(=O)Nc2ncc(Cc3cc(Cl)ccc3Cl)s2)o1`, the growth in assay [1] was 54.3%; in assay [2] it was 3.48% (active); in assay [3] it was -36.8% (active); in assay [4], 20.8%; in assay [5], 13%; in assay [6] it was 9.11% (active). In addition, the growth in assay [7] was 8.63% (active); in assay [8] it was 14.9%.
As to `C[n+]1cccc(CC(=O)NO)c1`, the growth is 79% in assay [1]; 103% in assay [2]; 107% in assay [3]; 105% in assay [4]; 96.4% in assay [5]; 104% in assay [6]. For the same compound, the values for the growth in assay [7] and in assay [8] were 110% and 107%, respectively.
`CN(C)c1ccc(/C=C/C(=O)c2cccc(Nc3nc(Nc4ccccc4)nc(Nc4ccccc4)n3)c2)cc1`: the growth is 81.4% in assay [1]; 99.3% in assay [2]; 101% in assay [3]; 103% in assay [4]; 75.1% in assay [5]; 83.2% in assay [6]. Also, the growth in assay [7] is 64.5%; in assay [8], 99.8%.
Take `O=c1c2c3c(sc2nc(N/N=C/c2ccc(Br)cc2)n1Cc1ccccc1)CCCC3`: the growth is 87.5% in assay [1]; 93.6% in assay [2]; 83.4% in assay [3]; 83.8% in assay [4]; 58.3% in assay [5]; 67.4% in assay [6]. In addition, the results for the growth in assay [7] and in assay [8] were 37.3% and 81.9%, respectively.
Consider `CC(C)CC(NC(=O)CN(Cc1ccccc1)S(C)(=O)=O)C(=O)O` (configuration not stated), for which the growth was 82% in assay [1]; 118% in assay [2]; 94.2% in assay [3]; 108% in assay [4]; 90.5% in assay [5]; 100% in assay [6]. For the same compound, the growth in assay [7] was 95%; in assay [8] it was 98.6%.
`NC(=N\N=C/c1ccccc1[N+](=O)[O-])/C(N)=N\N=C/c1ccccc1[N+](=O)[O-]`: the growth in assay [1] was 104%; in assay [2] it was 116%; in assay [3], 101%; in assay [4] it was 105%; in assay [5] it was 105%; in assay [6] it was 108%. For the same compound, the growth in assay [7] was 108%; in assay [8], 104%.
With `CC1=C(SCCC(=O)OC(C[Se]C2=C(C)C(=O)c3ccccc3C2=O)C(=O)NCCCCCC(=O)OCc2ccccc2)C(=O)c2ccccc2C1=O` (configuration not stated), the growth is 49.9% in assay [1]; 67.3% in assay [2]; 25.1% in assay [3]; 45.7% in assay [4]; 28.2% in assay [5]; 4.77% (active) in assay [6]. For the same compound, the growth in assay [7] is 32%; in assay [8], 19.8%.
Take `N#CC1=C(c2ccc(Br)cc2)NC(SCC(=O)c2ccc(Br)cc2)NC1=O` (configuration not stated): the growth in assay [1] is 92.8%; in assay [2], 99.1%; in assay [3], 103%; in assay [4], 101%; in assay [5] it was 101%; in assay [6] it was 96.5%. For the same compound, the growth in assay [7] is 106%; in assay [8] it was 101%.
Take `CCN(CC)CCCCCCNc1cc(OC)c(Cl)c2cccnc12`: the growth in assay [1] is 81.4%; in assay [2], 93.5%; in assay [3], 14.7%; in assay [4] it was 81.2%; in assay [5] it was 66.7%; in assay [6] it was 70.8%. Also, the values for the growth in assay [7] and in assay [8] were 82.1% and 76.9%, respectively.
On to `COc1ccc(/C=c2\nc3n(-c4ccccc4)c4nc5c6c(sc5c(=N)n4n-3c2=O)CCCC6)cc1`, for which the growth is 71.9% in assay [1]; 94.2% in assay [2]; 89.5% in assay [3]; 104% in assay [4]; 71.9% in assay [5]; 77% in assay [6]. The growth is 105% in assay [7] and 92.5% in assay [8].
Turning to `CC/C=C\C/C=C\C[C@H](O)C/C=C1/C(=O)C=C[C@@H]1C/C=C\CCCC(=O)O`, the growth in assay [1] was 14.2%; in assay [2], -29.3% (active); in assay [3], 10.1%; in assay [4], 21.4%; in assay [5], 23.6%; in assay [6], -61.1% (active). Besides, the figures for the growth in assay [7] and in assay [8] were -22% (active) and 6.23% (active), respectively.
Turning to `O=C(/C=C/c1cccc(O)c1)c1cccc(-n2cc(-c3ccc4ccccc4c3)[nH]c2=O)c1`, the growth in assay [1] was -22.5% (active); in assay [2], -29.8% (active); in assay [3], -15.6% (active); in assay [4] it was -55.1% (active); in assay [5] it was -32.2% (active); in assay [6], -100% (active). Moreover, the growth was 44.3% in assay [7] and -72% (active) in assay [8].
Take `N#Cc1nc2c(S(=O)(=O)c3ccc(Cl)cc3)c(N)n(Nc3cccc(Cl)c3)c2nc1C#N`: the growth in assay [1] is 53.5%; in assay [2], 47.8%; in assay [3], 53%; in assay [4], 35.9%; in assay [5] it was 58.5%; in assay [6] it was 32.9%. The growth was 82.3% in assay [7] and 64.3% in assay [8].
Take `COC(=O)[C@]12CC[C@@H](C)[C@H](C)[C@@H]1C1=CC[C@@H]3[C@@]4(C)C(C=O)=C[C@@](C)(COC(C)=O)[C@@H]4[C@H](O)C[C@@]3(C)[C@]1(C)CC2`: the growth in assay [1] is -18.5% (active); in assay [2] it was -19.8% (active); in assay [3], -24.3% (active); in assay [4], -59.4% (active); in assay [5], -11.7% (active); in assay [6] it was -76.8% (active). For the same compound, the growth in assay [7] was -71% (active); in assay [8], -27.5% (active).
For `C[n+]1cc2cc(C(N)=O)[nH]c3c(=N)c(Cl)c(N)c1c23`, the growth in assay [1] was 48.3%; in assay [2], 78.9%; in assay [3], 85.7%; in assay [4] it was 30.8%; in assay [5] it was 35.8%; in assay [6] it was 6.54% (active). The results for the growth in assay [7] and in assay [8] were 65.5% and 74.5%, respectively.
For the compound `CCCCc1ccc(Nc2ccc(Nc3ccc(CCCC)cc3S(=O)(=O)O)c3c2C(=O)c2ccccc2C3=O)c(S(=O)(=O)O)c1`, the growth in assay [1] is 106%; in assay [2] it was 94%; in assay [3], 84.6%; in assay [4] it was 98.6%; in assay [5], 86.9%; in assay [6] it was 106%. For the same compound, the growth in assay [7] was 117%; in assay [8], 96.9%.
On to `O=C(c1ccc(Nc2nccc(NCCCCNc3ccnc4cc(Cl)ccc34)n2)cc1)N1CCCCC1`, for which the growth is -33.2% (active) in assay [1]; 97.6% in assay [2]; -67.6% (active) in assay [3]; 2.09% (active) in assay [4]; 4.09% (active) in assay [5]; -18.6% (active) in assay [6]. Moreover, the values for the growth in assay [7] and in assay [8] were -11.2% (active) and 54.2%, respectively.
Consider `C=C1C(=O)O[C@H]2[C@H]1CC/C(COC(=O)C(=O)c1cn(C)c3ccc(OC)cc13)=C\CC[C@@]1(C)O[C@@H]21`, for which the growth is -55.3% (active) in assay [1]; -79.1% (active) in assay [2]; -79.2% (active) in assay [3]; -63.6% (active) in assay [4]; -34.8% (active) in assay [5]; -95.1% (active) in assay [6]. In addition, the growth in assay [7] is -65.3% (active); in assay [8], -65% (active).
For `CCCCn1c(=O)c2c(nc3n2CCCN3CCc2ccc(OCC(=O)NCCN(CC)CC)cc2)n(CCCC)c1=O`, the growth in assay [1] is 53.6%; in assay [2], 67%; in assay [3] it was 63.6%; in assay [4], 79.2%; in assay [5], 36.6%; in assay [6] it was 36.4%. In addition, the values for the growth in assay [7] and in assay [8] were 56.8% and 77.5%, respectively.
For `N#Cc1c(-c2ccccc2)cc(-c2ccc(Nc3nc(Nc4ccc(F)cc4)nc(Nc4ccc(F)cc4)n3)cc2)nc1N`, the growth in assay [1] is 77%; in assay [2], 101%; in assay [3], 105%; in assay [4], 93.9%; in assay [5] it was 84.3%; in assay [6], 70.7%. For the same compound, the growth in assay [7] was 51.8%; in assay [8], 95.3%.
Regarding `CC(C)Sc1nc(NNC(N)=S)c(C#N)c(-c2ccc(F)cc2)n1`, the growth is 83.2% in assay [1]; 104% in assay [2]; 108% in assay [3]; 106% in assay [4]; 99.1% in assay [5]; 94.6% in assay [6]. For the same compound, the growth is 101% in assay [7] and 99% in assay [8].
